EBV gp42 block – EBV gp42 inhibition; 0.42% of 220,000 active; Fluorescence polarization binding assay, mP read-out; inhibition, % (tested at 21.74 µM); Q1HVG2; in the data active = inhibition above about 50%
Target sequence (Q1HVG2 whole entry, looked up): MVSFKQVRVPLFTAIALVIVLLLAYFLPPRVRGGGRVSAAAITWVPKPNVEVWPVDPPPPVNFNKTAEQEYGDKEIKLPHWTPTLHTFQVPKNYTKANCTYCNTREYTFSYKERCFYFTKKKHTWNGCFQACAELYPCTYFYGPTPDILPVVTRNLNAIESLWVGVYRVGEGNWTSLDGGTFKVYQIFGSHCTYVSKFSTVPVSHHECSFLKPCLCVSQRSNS
BCLXL inh – blocks human Bcl-xL binding to Bim BH3 peptide; Q07817; GST-Bcl-xL / FITC-Bim BH3 peptide fluorescence polarization; inhibition, % at 10.9 µM; 0.7% of 320,000 active;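 active = inhibition above the mean of all tested compounds plus 3 SD, cutoff set per campaign, cut at about 30% in these data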;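 also: 0% = DMSO wells and 100% = unlabeled Bim-BH3 peptide competitor; inhibitors lower millipolarization by displacing the labeled peptide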
Target sequence (Q07817 whole entry, looked up): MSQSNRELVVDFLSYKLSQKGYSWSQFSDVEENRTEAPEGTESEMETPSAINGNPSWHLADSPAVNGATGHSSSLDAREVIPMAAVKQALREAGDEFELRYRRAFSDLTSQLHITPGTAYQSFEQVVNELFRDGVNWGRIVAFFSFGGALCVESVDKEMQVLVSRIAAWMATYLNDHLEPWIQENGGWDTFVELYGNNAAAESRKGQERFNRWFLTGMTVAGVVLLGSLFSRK
MEX-5 binding – C. elegans MEX-5 TCR-2 RNA binding activity; Q9XUB2; MEX-5/FITC-TCR2 RNA binding, fluorescence polarization; active compounds read low; activity score (negative = inhibition of binding), % at 10 µM; 0.38% of 300,000 active; AID 1832;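 active = inhibition past about -25% in most replicates, and total fluorescence under double the plate's negative control median, limit read from the data; inconclusive = replicates evenly split on the limit, or fluorescence at least double controls; inactive = too little inhibition in most replicates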;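 also: 0% = DMSO and -100% = 5 µM competing unlabeled TCR2 RNA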
MCL1-BIM inh – MCL1-BIM-BH3 interaction inhibition (human). Q07820. GST-MCL1 / FITC-Bim-BH3 fluorescence polarization. inhibition, % at 10.9 µM. 0.68% of 320,000 active;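 active = inhibition above the mean inhibition of all tested compounds plus 3 SD, set per campaign, cut at about 40% in these data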;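 also: 0% = DMSO wells and 100% = unlabeled Bim-BH3 peptide control; higher means more loss of mP so more displacement of Bim peptide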
eLon inh – E. coli protease La inhibition; P0A9M0; purified E. coli Lon protease, fluorescence polarization; inhibition, % at 7.94 µM; 0.42% of 360,000 active; in the data active = inhibition above about 13%, passing the limit was not always enough;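 also: 0% = enzyme with probe and DMSO and 100% = no enzyme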
GLD-1 RNA inh – GLD-1-TGE RNA interaction inhibition (C. elegans); Q17339; purified GLD-1 + fluorescein TGE RNA, fluorescence polarization; inhibition, % at 5.96 µM; 0.44% of 320,000 active; AID 2280;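 active = percent inhibition above a per-plate cutoff, the plate mean of test compounds plus 3 SD, cut at about 30% in these data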;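 also: 0% = DMSO wells with GLD-1 and probe and 100% = wells lacking GLD-1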
* hit, by the source's call; ? = inconclusive; . = not tested or not shown. The list is not random: actives were taken first. Their share in the collection is about 1.5%.

SMILES	EBV gp42 block	BCLXL inh	MEX-5 binding	MCL1-BIM inh	eLon inh	GLD-1 RNA inh
OC[C@@H](O)[C@H](O)C(/C=N/Nc1ccccc1)=N\Nc1ccccc1	-12	6	0	3	-4	3
N#CC1=C(N)N(c2ccccc2)C(c2ccccc2)C1(C#N)C#N (stereo unspecified)	.	2	-1	4	2	4
O=C(OCc1ccc(F)cc1)c1ccc2c(c1)-c1ccccc1C2=O	-1	7	2	7	-2	5
CCc1c(C)c2ccc(OCC(=O)NCC3CCC(C(=O)O)CC3)c(C)c2oc1=O (stereo unspecified)	.	4	1	2	3	-1
COc1cc2sc3cc(NCC[C@@H]4CCCN4C)ccc3c(=O)c2cc1OC	.	.	.	.	-1	-3
Cc1cc(C(=O)N/N=C/c2ccc(-c3cccc(Br)c3)o2)n[nH]1	-16	4	-2	-1	0	1
CCCCC(=Nc1ccc(N)cc1)C1=C(O)C(C(=O)OC)C(C)(C)CC1=O (stereo unspecified)	-10	32*	1	32	5	8
Cc1ccc(NC(=O)/C(=C\c2cccnc2)NC(=O)c2ccco2)cc1	-2	89*	-3	29	1	29
O=[N+]([O-])c1cccc(/C=N/N=C\c2ccccc2)c1	.	.	0	.	-3	.
O=C(O)c1ccc(N2C(=O)/C(=C/c3ccc(-c4ccc([N+](=O)[O-])cc4)o3)C=C2c2ccccc2)cc1	82*	-9	-1	-48	-31	-7
Cc1cc(C)c(Nc2cc(S(=O)(=O)O)c(N)c3c2C(=O)c2ccccc2C3=O)c(C)c1	31	31*	.	52*	-1	11
O=C1CN(N=Cc2ccco2)C(=O)N1	.	.	.	.	-7	.
CCOC(=O)Cc1csc(NC(=O)CSc2nccn2C)n1	.	-5	-4	-4	5	7
CCCCCN(C(=O)CCC(=O)OCc1cccc(Br)c1)c1c(N)n(CCCC)c(=O)[nH]c1=O	.	-3	-1	-13	1	3
O=c1[nH]c2c(c(=O)[nH]1)CCC2	-24	3	-1	9	3	4
COc1ccc(C(=O)/C=C/Nc2ccc([N+](=O)[O-])cc2C)cc1OC	-28	-7	-43*	-5	-11	3
CCCCC1CN2CCc3c([nH]c4ccccc34)C2(C)C1 (stereo unspecified)	.	5	0	-4	-2	0
O=C(CNS(=O)(=O)c1ccc([N+](=O)[O-])cc1)N/N=C/c1ccc(O)cc1O	.	4	-57*	8	1	9
O=c1[nH][nH]c2cc(=O)n(-c3cccc(C(F)(F)F)c3)nc12	0	9	-46*	12	1	3
O=C(O)CCC1c2cc3c4cc2OC2Oc5cc6c(cc51)C(CCC(=O)O)c1cc5c7cc1OC(O6)c1cc6cc(c1)Oc1cc(cc(C(=O)O)c1)Oc1cc8cc(c1)C(Oc1cc(c(cc1C5CCC(=O)O)C3CCC(=O)O)OC(O4)c1cc(cc(c1)Oc1cc(cc(C(=O)O)c1)O8)Oc1cc(cc(C(=O)O)c1)Oc1cc(cc2c1)Oc1cc(cc(C(=O)O)c1)O6)O7 (stereo unspecified)	.	12	-100*	42*	.	97*
Cc1ccc(C(=O)NN2C(=O)/C(=C/c3cccn3C)SC2=S)cc1	-97	-37	2	-81	-303	-131
O=C(c1ccco1)[C@@H]1[C@@H]2C(=O)N(c3ccc(F)cc3)C(=O)[C@@H]2C2c3ccccc3C=CN21 (stereo partly specified)	54*	78*	-13	82*	.	69*
Cc1nc(N=Nc2ccc(O)cc2)n[nH]1	-7	1	-29*	1	-7	-4
CC1CC(C)CN(CCC(=O)Nc2ccc(Br)cc2)C1 (stereo unspecified)	.	4	-1	-1	2	5
Cc1ccc(CNC(=O)/C(C#N)=C\c2ccc(N(C)C)cc2)cc1	-26	-2	-60*	-9	.	-62
SMILES	EBV gp42 block	BCLXL inh	MEX-5 binding	MCL1-BIM inh	eLon inh	GLD-1 RNA inh
Fc1ccc(N=c2ssnc2Cl)c(F)c1	-21	3	-30*	7	0	9
COC/C=C/C1=CC2=CC(=O)C(C)(O)C(=O)C2=CO1 (stereo unspecified)	.	13	-47*	64*	.	3
CNC(=O)/C(C#N)=C/c1ccc(-c2ccc(Cl)cc2)o1	9	6	-34*	-2	-2	3
Cc1ccc2[nH]c(O)c(N=NC(=O)c3ccc(NS(=O)(=O)c4cccs4)cc3)c2c1	58*	12	0	19	-4	7
COc1ccccc1C(c1c(O)nc(SC)[nH]c1=O)c1c(O)nc(SC)[nH]c1=O	.	7	1	-1	17	5
Cc1cc2cc(C(c3nnnn3Cc3ccccc3)N3CCc4ccccc43)c(=O)[nH]c2cc1C (stereo unspecified)	-22	31*	-3	34	-1	9
O=C(Oc1ccc(-n2cnnn2)cc1)c1ccccc1	-10	-2	-3	-6	3	3
Cc1cc(NS(=O)(=O)c2ccc(Nc3nc(-c4ccc(C)c(C)c4)cs3)cc2)no1	11	1	3	-3	-9	6
Cc1ccc(CSc2nnc3c(n2)OC2(Nc4ccccc4-3)C(=O)Nc3ccc(F)cc32)cc1 (stereo unspecified)	151*	5	-1	-1	-12	3
Cn1ncc(Cl)c1C(=O)N/N=C/c1cccc(OC2CSC2)c1	12	4	-36*	7	-3	4
CN(C1CC(C)(C)NC(C)(C)C1)S(=O)(=O)CC12CCC(CC1=O)C2(C)C (stereo unspecified)	-5	2	1	6	-4	4
Oc1c(Br)cc(Br)cc1/C=N/Nc1ccc(Cl)nn1	.	3	4	-1	7	4
CC1=NN(c2ccc(C(=O)O)c(N)c2)C(=O)C1	-17	21	-39*	20	-7	-2
COc1ccc(CC(=O)NCC(=O)N/N=C(/C)c2ccco2)cc1	5	-2	0	-1	4	-1
COc1ccccc1CC1CC(=O)N(c2cccc(Cl)c2C)C1=O (stereo unspecified)	.	5	0	4	2	-8
CCOC(=O)c1c(-c2ccc(C)o2)csc1NC(=S)NC(=O)c1cccs1	-15	10	-34*	13	0	14
O=c1[nH]n(-c2ncnc3c2cnn3-c2ccccc2)c(=O)c2ccccc12	-8	8	-39*	9	3	6
CCCc1cc(=O)[nH]c2nnc(SCC(=O)Nc3cc(C)on3)n12	.	1	-4	-5	-3	5

Screens as filed in PubChem.
